# IL1B secr inh = blocks inflammasome-driven IL-1 beta release; THP-1 LPS/ATP IL-1B secretion, AlphaLISA, 16 h; active compounds read low; activity change, % at 57.5 µM; 4.7% of 360,000 active; in the data active = activity change below about -50%; inconclusive = mostly about -30% to -49%
#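 Secreted IL-1B measured by AlphaLISA bead assay after 16 h compound exposure of THP-1 cells; compounds (final up to 57.5 uM) added 1 h before LPS (250 ng/mL) and ATP (1.25 mM) stimulation; lower signal means less secretion.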
# HT1080 IDH1KD tx = toxicity to HT-1080 IDH1 knockdown cells (counter line); HT-1080 IDH1 knockdown viability, ATP luminescence, 48 h; Potency, µM (titrated, usually from 46.1 µM), actives largely listed as cytotoxic; 2% of 360,000 active; AID 686971
#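 After a 2 h attachment period, IDH1KD HT-1080 cells took pin-transferred compound for 48 h at 37 °C; ATP-based luminescence after 10 min room-temperature reagent incubation reported viability.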
# TDP1 cell noCPT = qHTS for Inhibitors of human tyrosyl-DNA phosphodiesterase 1 (TDP1): qHTS in cells in absence of CPT | DT40 Tdp1-/- hTDP1 cells, no CPT, ATP luminescence, 48 h | Potency, µM (top dose mostly 46.2 µM), hits mostly inhibitors | 15% of 420,000 active; note: nearly all actives have a fitted effect of over 55% in size
#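 Chicken DT40 Tdp1-/- cells stably complemented with human TDP1 were seeded at 400 cells/well with DMSO in place of 20 nM camptothecin. After compound pinning, cells grew at least 48 hr at 37 °C; viability read by CellTiter-Glo luminescence.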
# ALOX12 inh = blocks human arachidonate 12S-lipoxygenase. purified 12hLO, xylenol orange hydroperoxide absorbance. Potency, µM (top dose mostly 108 µM), hits mostly inhibitors. 1.1% of 580,000 active
# Target sequence (P18054 whole entry, looked up): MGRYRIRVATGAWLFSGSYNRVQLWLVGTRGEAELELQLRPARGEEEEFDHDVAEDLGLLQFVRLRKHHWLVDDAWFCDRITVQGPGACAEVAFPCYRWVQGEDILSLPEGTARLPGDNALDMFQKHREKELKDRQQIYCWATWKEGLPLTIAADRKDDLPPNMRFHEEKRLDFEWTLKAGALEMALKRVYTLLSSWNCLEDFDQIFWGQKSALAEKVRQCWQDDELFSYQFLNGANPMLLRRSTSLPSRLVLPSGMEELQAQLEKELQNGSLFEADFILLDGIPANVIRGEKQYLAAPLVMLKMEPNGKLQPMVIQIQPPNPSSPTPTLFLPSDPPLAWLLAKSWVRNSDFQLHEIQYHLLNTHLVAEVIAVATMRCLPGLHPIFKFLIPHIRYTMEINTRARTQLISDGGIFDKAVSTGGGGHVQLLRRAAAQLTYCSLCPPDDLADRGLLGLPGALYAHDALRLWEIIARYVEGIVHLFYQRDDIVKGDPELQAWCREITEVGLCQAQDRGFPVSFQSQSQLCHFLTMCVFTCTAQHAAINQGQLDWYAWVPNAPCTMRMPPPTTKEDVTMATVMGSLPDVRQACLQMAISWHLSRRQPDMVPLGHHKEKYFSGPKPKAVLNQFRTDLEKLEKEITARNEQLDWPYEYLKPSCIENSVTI
#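 Purified human 12hLO at 150 nM in 25 mM Hepes, 0.01% Triton X-100, pH 7.0, preincubated 15 min at room temperature with compound. Reaction started with 40 uM arachidonic acid, 30 min at room temperature. Hydroperoxide measured by Fe-xylenol orange, 573/405 nm absorbance ratio.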
# DT40 TDP1 CPT = growth inhibition of DT40 Tdp1-/-;hTDP1 cells with camptothecin (screen for TDP1 inhibitors); Potency, µM (titrated, usually from 46.2 µM), actives largely listed as inhibitors; chicken DT40 Tdp1-/-;hTDP1 cells + 20 nM CPT, ATP luminescence, 48 h; 12% of 420,000 active; AID 686979; note: nearly all actives have a fitted effect of over 55% in size
#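 Cell growth measured by CellTiter-Glo luminescence after a minimum 48 h, 37 C compound exposure with 20 nM CPT in Tdp1-knockout DT40 cells stably expressing hTDP1, seeded 400/well; qHTS titration format.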
# HT1080-NT tox = kills 2HG-producing HT-1080-NT fibrosarcoma cells. AID 686970. 1.6% of 360,000 active. HT-1080-NT fibrosarcoma viability, CellTiter-Glo ATP luminescence, 48 h. Potency, µM (series often up to 46.1 µM), most hits filed as cytotoxic;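 note: NT is the 2HG producing partner of a matched IDH1 knockdown line; nearly all actives have a fitted effect of over 55% in size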
#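 A 48-hour cytotoxicity screen used HT-1080-NT cells plated 2 hours before compound delivery. ATP-based CellTiter-Glo luminescence measured viability, normalized to DMSO and no-cell controls.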
# Numbers stand for hits; – = inactive; ? = inconclusive; · = no result shown; [ ] = another dose, or the depositor's remark. Only a selection was taken, and hits are over-represented in it overall. Unless noted, calls come from the whole dose curve; as a rule, active = well fitted curve in the direction sought with a large enough effect; inconclusive = small, poorly fitted or top-dose-only effect, or another doubt; inactive = no such curve, though single readings can be large; an effect the other way counts as inactive or inconclusive.
SMILES,IL1B secr inh,HT1080 IDH1KD tx,TDP1 cell noCPT,ALOX12 inh,DT40 TDP1 CPT,HT1080-NT tox
COCCN(Cc1nc2ccccc2c(=O)[nH]1)C(=O)COc1ccccc1-c1ccccc1,-68,?,23µM,–,?,–
CCOc1cc(CNC(=O)c2ncoc2-c2ccc(OC)cc2)ccc1OC,·,·,·,–,·,·
O=C(c1ccc(F)cc1)N1c2nc(-c3ccco3)nn2C2(CCCCC2)[C@@H]2CCCC[C@@H]21,·,·,23µM,–,?,·
O=C(CCCC(=O)NN=C1CCCC1)NN=C1CCCC1,·,·,·,–,·,·
CCOC(=O)C(NC(=O)/C=C/c1cc(Cl)c(OC)c(OC)c1)C(=O)OCC,·,·,·,–,·,·
COc1ccc(Nc2c3c(nc4ccc(C)cc24)CCC3)cc1,–,–,?,–,?,–
Cc1oc(-c2cccc(Cl)c2)nc1Cn1c(SCc2ccc(F)cc2)nc2cccnc21,·,·,25.9µM,–,25.9µM,·
Cc1cccc(CN2C[C@@H](F)[C@@H](OCc3nc4ccccc4n3C)C2)n1,·,·,·,–,·,·
Cc1nc(C)c(C(=O)N2CCC(Oc3ccc(-c4noc(-c5ccccc5)n4)cc3)C2)s1 (stereo not drawn),·,·,·,–,·,·
COc1ccc(-c2sc3ccc(N4CCOCC4)cc3c2C#Cc2ccsc2)cc1,–,–,?,–,18µM,–
O=c1oc2ccccc2cc1-c1cn2cc(Cc3ccc(Br)cc3)sc2n1,·,·,0.581µM,–,1.3µM,·
N#Cc1nc(C2CC2)oc1N1CCN(Cc2cccc(F)c2F)CC1,·,·,·,–,·,·
CCN(CC)c1ccc(NC(=O)c2sc3nc4c(cc3c2N)CN(C)CC4)cc1,·,·,16µM,?,?,·
CCc1cccc(-n2nnnc2N2CCN(C(=O)Cc3ccc(C)c(F)c3)CC2)c1,·,·,·,–[6.33 µM],·,·
c1cncc(-c2nc(NCc3ccc4c(c3)OCO4)c3ccccc3n2)c1,–,–,21µM,–,?,–
COc1ccc(-c2nc(Cn3c(SCc4ccccc4F)nc4cccnc43)c(C)o2)cc1,·,·,?,–,?,·
CCCCCCCCC/C=N/NC(=S)NC1CCCCC1,·,·,·,28µM,·,·
O=C(Oc1c(-c2ccccc2)c(=O)n2c3c(cccc13)CC2)c1ccco1,–,–,?,–,–,–
O=C1[C@@H]2C[C@@H](O)CN2C2(CN(C3Cc4ccccc4C3)C2)C(=O)N1Cc1ccccc1F,·,·,·,–,·,·
Clc1ncc(CN2CCN(c3ccccc3)CC2)s1,–,–,–,–,–,–
COc1ccc(S(=O)(=O)N(CC(=O)NCCSc2ccc(C)cc2)c2ccc(C)cc2)cc1,·,·,23.1µM,?,18.4µM,·
CC1CN(C(=O)COc2cc3oc(=O)cc(-c4ccccc4)c3cc2Cl)CCO1 (stereo not drawn),·,·,·,–,·,·
Cn1cnc(S(=O)(=O)N2CCCN(C3CCOCC3)CCNC(=O)CC2c2ccccc2)c1 (stereo not drawn),·,·,·,–,·,·
Cc1ccc(-c2nc3cc(C)c(Br)c(C)n3c2Cc2ccccc2)cc1,–,–,7.3µM,–,2.3µM,–
COc1ccc(N2CCN(c3ncnc4onc(C)c34)CC2)cc1,·,·,16µM,–,21µM,·
SMILES,IL1B secr inh,HT1080 IDH1KD tx,TDP1 cell noCPT,ALOX12 inh,DT40 TDP1 CPT,HT1080-NT tox
Cc1ccc(NC(=O)C2CCCCC2)cc1,·,·,·,–,·,·
CC(=O)c1cccc(NC(=O)COC(=O)c2ccc(C3Nc4ccccc4S(=O)(=O)N3)cc2)c1 (stereo not drawn),·,·,·,–,·,·
COc1ccc(-c2cc(-c3c(O)c(OC)c4occc4c3OC)[nH]n2)cc1,?,?,5.8µM,?,5.8µM,?
CC1Cc2ccccc2N1S(=O)(=O)c1cccc(C(=O)NNC(=O)c2ccccc2F)c1 (stereo not drawn),–,–,?,–,–,–
CCN(CCc1ccncc1)S(=O)(=O)c1cc(N2C(=O)CCS2(=O)=O)ccc1OC,·,·,·,–,·,·
OC(CN1CCN(C/C=C/c2ccccc2)CC1)c1cccc(F)c1 (stereo not drawn),·,·,·,–,·,·
COc1cc(SC)ccc1C(=O)Nc1ccncc1,?,–,13µM,–,16µM,–
Cc1ccc(SCCc2cc[n+](CC(=O)c3ccccc3)cc2)cc1,-151,–,16µM,–,16µM,–
O=C(Nc1ccc2oc(-c3ccccc3)nc2c1)c1ccncc1,–,–,11.6µM,?,16.4µM,–
Cc1ccccc1C(=O)NCCc1c[nH]c2ccccc12,·,·,·,–,·,·
CCOC(=O)N1CCC(NC(=O)c2cnn(-c3cccc(C)c3)c2-n2cccc2)CC1,·,·,18.4µM,–,16.4µM,·
O=C(NNC(=O)c1ccc([N+](=O)[O-])cc1)c1ccc(Br)cc1,–,–,–,–,–,–
CN1OC[C@@H]2CN(S(=O)(=O)c3cccc4ccccc34)[C@H](c3ccc(-c4ccccc4)cc3)C[C@@H]21,–,?,23µM,–,?,–
COc1ccc(N2CCN(C(=O)c3ccccc3F)CC2)c([N+](=O)[O-])c1,?,–,?,–,?,–
CN1CCCN(C(=O)[C@H]2C[C@@](C)(C(=O)O)N(C)[C@H]2c2ccccc2Cl)CC1,·,·,·,–,·,·
Cc1ccc(OCC(=O)Nc2ccc3c(C)cc(=O)oc3c2)cc1C,·,·,·,–,·,·
CCOC(=O)C1C(=O)OC(C)(C)C1C(CC)C(=O)c1c(C)cc(C)cc1C (stereo not drawn),–,–,9.2µM,?,18.4µM,–
CC(C)(C)c1ccc(OCC(=O)NNC(=S)NC(=O)c2ccco2)c(Br)c1,–,–,10µM,?,21µM,–
O=C(OCC(=O)N1CCCc2ccccc21)c1ccccc1NS(=O)(=O)c1ccc(F)cc1,·,·,·,–,·,·
CCC(C)(CNC(=O)c1cc(=O)c2ccccc2o1)N1CCOCC1 (stereo not drawn),·,·,·,–,·,·
COC(=O)Cn1c(=NC(=O)c2cc(OC)cc(OC)c2)sc2cc(OC)ccc21,–,–,?,–,?,–
Brc1cccc(/C=N/Nc2cccc3cccnc23)c1,·,·,·,–,·,·
O=C(CCc1ccccc1)NCC12CC3CC(CC(C3)C1)C2,·,·,·,–,·,·
CCCCC[C@H]1CN(CCc2ccccc2)C(=O)[C@@H]1CC(=O)NCc1ccc(OC)cc1,-78.3,–,18.4µM,–,?,–
COc1ccccc1C(NC(=O)C1CCN(CCc2ccc(Br)cc2)CC1)c1ccccn1 (stereo not drawn),?,?,?,39.8µM,?,?
COc1ccc(NC2CCCN(Cc3cccc4cnccc34)C2)cc1OC (stereo not drawn),–,–,21µM,–,?,–

# Bioassay records (PubChem BioAssay)
